“And” between values parts separate entries of the source, which are not always exact repeats. Identical values can stand only once. Hit rate of the full screen: of about 140,000 compounds, about 80 (0.06%) were called active. Cut-off read from the data, not from the text of the source: active = displacement above about 50%; inactive = the rest. The entries come from a sample that favours actives as a whole. Where a structure was tested more than once in an assay, its records may differ in their call.
What follows are molecules tested against Heat shock 70 kDa protein 1A (Homo sapiens) (UniProt P0DMV8) (assay: Hsp70 inhibitors, probe displacement, primary screen, biochemical, fluorescence polarization (AID 583;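 note: plate controls were vehicle for no effect and reference ligand for full effect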)). Conditions: mP, at 20 µM, stronger effect = higher value.
Chain of Heat shock 70 kDa protein 1A (Homo sapiens) (P0DMV8 whole entry, looked up): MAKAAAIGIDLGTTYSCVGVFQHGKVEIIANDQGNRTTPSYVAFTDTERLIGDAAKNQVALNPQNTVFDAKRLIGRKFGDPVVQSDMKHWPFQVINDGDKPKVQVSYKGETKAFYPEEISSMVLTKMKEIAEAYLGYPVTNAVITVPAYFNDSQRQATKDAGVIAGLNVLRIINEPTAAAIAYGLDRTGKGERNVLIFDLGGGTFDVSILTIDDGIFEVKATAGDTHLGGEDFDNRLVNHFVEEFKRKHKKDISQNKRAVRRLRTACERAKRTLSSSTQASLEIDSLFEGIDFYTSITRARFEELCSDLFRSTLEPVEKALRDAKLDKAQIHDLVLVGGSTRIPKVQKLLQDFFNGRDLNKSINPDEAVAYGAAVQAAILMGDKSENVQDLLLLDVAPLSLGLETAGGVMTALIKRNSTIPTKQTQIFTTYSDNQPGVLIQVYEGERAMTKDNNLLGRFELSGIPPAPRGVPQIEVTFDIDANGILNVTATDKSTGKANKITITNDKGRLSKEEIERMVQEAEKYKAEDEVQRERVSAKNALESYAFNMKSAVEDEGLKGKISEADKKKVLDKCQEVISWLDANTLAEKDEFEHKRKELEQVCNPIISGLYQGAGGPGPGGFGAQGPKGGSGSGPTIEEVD

| SMILES | displacement |
| --- | --- |
| Cn1c(O)c(/C=C2/C=CC=N2)c(=O)n(-c2ccccc2)c1=S | 53% (active) |
| CCn1c2ccccc2c2cc(CN3CCN(C(=O)CC(C)C)CC3)ccc21 | -0.3% (inactive) |
| COc1ccc(-c2cc(C(F)(F)F)nc(-n3cc(Br)cn3)n2)cc1 | -0.2% (inactive) |
| CCc1ccc(N2C(=O)/C(=C/c3ccc(I)o3)C(=O)NC2=S)cc1 | 84.7% (active) |
| COc1ccc(OC)c(NC2=NC3(CCCCC3)N=C(N)N2)c1 | -6.7% (inactive) and 3.4% (inactive) |
| COc1ccc(OC)c(NC2=NC3(CCCC3)N=C(N)N2)c1 | 0.2% (inactive) and -1.2% (inactive) |
| O=C(O)CCCN1C(=O)/C(=C/c2cccc(Br)c2)SC1=S | 6.7% (inactive) |
| CC(C)(C)c1ccc(OCC(=O)O)cc1 | 4.2% (inactive) |
| Cc1ccc(C)n1-c1cc(C(=O)O)cc(C(=O)O)c1 | 8.5% (inactive) |
| N#Cc1c2c(c(NCCCCO)n3c1nc1ccccc13)CCC2 | 55% (active) |
| COCC(=O)Nc1nc(-c2ccccc2)c(C)s1 | -1.9% (inactive) |
| CCOC(=O)c1[nH]cnc1C(=O)Nc1ccccn1 | -29.4% (inactive) and -2.5% (inactive) |
| Cc1cc(C)c(NC(=O)c2c(-c3ccccc3)noc2C)c(C)c1 | 1.9% (inactive) |
| Cc1ccc(C)n1-c1ccc(C(=O)O)cc1 | 16% (inactive) |
| N#Cc1c(NC(=O)CCN2C(=O)c3ccccc3C2=O)sc2c1CCCC2 | 72.6% (active) |
| O=C(O)C1Nc2c(O)cccc2C2C=CCC12 (stereo not drawn) | 16.1% (inactive) |
| CC(=O)Nc1ccccc1NC(=O)COc1ccc(Cl)cc1C | -3.3% (inactive) |
| O=C1C=CC2=C3Oc4c(ccc5cc(O)ccc45)C(c4ccccc4C(=O)O)C3C=CC2=C1 (stereo not drawn) | 60.9% (active) |
| O=C(O)C1Nc2c(C(=O)N3CCOCC3)cccc2C2C=CCC12 (stereo not drawn) | 17.9% (inactive) |
| O=c1oc2c(O)c(O)ccc2c2c1CCC2 | 1.2% (inactive) |

| SMILES | displacement |
| --- | --- |
| Cc1ccc(NC(=O)c2ccccc2Br)cc1 | 1.9% (inactive) |
| Cc1ccc(-c2ccccc2)n1-c1ccc(O)c(C(=O)O)c1 | 4.2% (inactive) |
| O=C1N=c2ccccc2=C1c1sc(=Nc2ccccc2)n(-c2ccccc2)c1O | 5.2% (inactive) |
| O=C1NC(=S)N(c2ccccc2F)C(=O)/C1=C/c1ccc(Sc2ccccc2)o1 | 0.9% (inactive) |
| Cc1cccc(N2C(=O)NC(=O)/C(=C/c3ccc(N(C)C)c(Br)c3)C2=O)c1 | 0.9% (inactive) |
| Cc1c(C(=O)O)cccc1-n1c(C)ccc1C | 51.1% (active) |
| CCOC(=O)c1c(C)[nH]c(C(=O)COC(=O)C(C)N2C(=O)C3CCCCC3C2=O)c1C (stereo not drawn) | -1.9% (inactive) |
| O=C(O)C1Nc2c(C(=O)N3CCCC3)cccc2C2C=CCC12 (stereo not drawn) | 11.2% (inactive) |
| CN(C)c1ccc(/C=N/N=C2/NC(=O)C(Cc3ccc(Cl)cc3)S2)cc1 (stereo not drawn) | -3.1% (inactive) |
| N#Cc1c(NC(=O)CCCN2C(=O)c3ccccc3C2=O)sc2c1CCCC2 | 2.9% (inactive) |
| O=C1c2ccccc2C(=O)N1c1ccc2c(c1)C(=O)N(c1ccccc1)C2=O | 4.1% (inactive) |
| CCOC(=O)c1ccc(N2N=C(C)/C(=C/C=C/c3ccco3)C2=O)cc1 | 0.7% (inactive) |
| COc1ccc(CNC(=O)c2c(Cl)cccc2Cl)cc1 | 5.5% (inactive) |
| Nc1cc(S(=O)(=O)O)cc2cccc(S(=O)(=O)O)c12 | 4.7% (inactive) |
| O=[N+]([O-])c1ccc(C2Nc3ccc([N+](=O)[O-])cc3C3C=CCC32)cc1 (stereo not drawn) | 0.4% (inactive) |
| CCCN1C(=O)/C(=C2\SC(=S)N(CCC(=O)O)C2=O)c2ccccc21 | -0.7% (inactive) |
| O=C1NN(c2cccc(Cl)c2)C(=O)/C1=C\c1ccc(-c2cccc(C(=O)O)c2)o1 | 55.5% (active) |
| CC(=NCCCn1ccnc1)c1c(-c2ccccc2)[nH]n(-c2nc3ccccc3s2)c1=O | 0.5% (inactive) |
| COc1ccc(Br)cc1/C=C/C(=O)Nc1cccc(NC(=O)c2ccccc2Cl)c1 | -1% (inactive) |
| O=C(O)c1cccc(N2C(=O)c3ccc(Br)cc3C2=O)c1 | -5.6% (inactive) |

| SMILES | displacement |
| --- | --- |
| Cc1c(C(=O)Nc2ccc3oc(-c4ccc(Cl)cc4Cl)nc3c2)cccc1[N+](=O)[O-] | -1.5% (inactive) |
| COc1ccccc1C=C1C(=O)NC(=S)N(c2ccccc2F)C1=O | 4% (inactive) |
| Cc1cc(C(=O)O)ccc1-n1c(C)ccc1C | 61.3% (active) and 37.4% (inactive) |
| COc1cccc(C(=O)NC2CC3CCCC(C2)N3CC(=O)Nc2ccc(N(C)C)cc2)c1 (stereo not drawn) | 2.7% (inactive) |
| Cc1oc(-c2ccc(Cl)cc2)nc1CN1CCCC(C(=O)NCc2ccco2)C1 (stereo not drawn) | 0.5% (inactive) |
| CCOC(=O)c1c(NC(=O)c2cccnc2)sc2c1CCC2 | -2% (inactive) |
| CC(NS(C)(=O)=O)C(c1cccs1)N1CCN(Cc2ccccc2)CC1 (stereo not drawn) | 3.1% (inactive) |
| O=C(N/N=C/c1cccc([N+](=O)[O-])c1)c1cc(-c2ccc(Cl)cc2)n[nH]1 | 4.6% (inactive) |
| O=C(c1coc(=O)c(Br)c1)N1CCOCC1 | 7.3% (inactive) |
| O=C(COc1ccc(Cl)cc1Cl)NNC(=O)CN1C(=O)/C(=C/c2ccc(Cl)cc2Cl)SC1=S | 0.4% (inactive) |
| COc1cccc(C(=O)CSc2nnc(COc3cccc4cccnc34)o2)c1 | 3.7% (inactive) |
| CCOc1ccc(N2C(=O)/C(=C/c3ccc(I)o3)C(=O)NC2=S)cc1 | 96.7% (active) |
| CCN1C(=O)/C(=C\c2ccc(OCc3ccccc3Cl)cc2)SC1=S | -2.5% (inactive) |
| CC(C)c1ccc(NC(=O)C(c2ccc3c(c2)OCO3)N2CCC3(CC2)OCCO3)cc1 (stereo not drawn) | -2.7% (inactive) |
| Nc1nnn(Cc2ccccc2)n1 | -0.8% (inactive) |
| CC(C)OC(=O)c1c(NC(=O)c2cccnc2)sc2c1CCCCC2 | 80.1% (active) |
| Cc1ccc(C(=O)O/N=C(\N)c2ccccn2)cc1 | 0.2% (inactive) |
| COc1cccc2c1NC(C(=O)O)C1CC=CC21 (stereo not drawn) | 47.8% (inactive) |

Source: PubChem BioAssay AID583 (Sanford-Burnham Center for Chemical Genomics, 2007)
